This is part of a sample that, as a whole, favours compounds with a hit. Of some 79,000 tested, about 15% had one in any assay. Active and inactive are the calls of the source. No stated cut-off is given here; in the data, active means growth inhibition above about 70%; inactive means the rest.
Key:
[1] = NCI Yeast Anticancer Drug Screen. Data for the rad52 strain (AID 147);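 further: 0% = growth of vehicle-treated control cultures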; conditions: S. cerevisiae rad52 mutant growth inhibition, hits give high values
Outline: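 Genetically altered yeast (DNA damage repair defect) treated with compound; inhibition calculated relative to vehicle.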

[2] = NCI Yeast Anticancer Drug Screen. Data for the wt1 strain (AID 149);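 further: 0% = growth of vehicle-treated wt1 cultures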; conditions: S. cerevisiae wt1 strain (SPY 50644) growth inhibition, hits give high values
Outline: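 The wt1 strain was treated with compounds, and growth was compared with vehicle-treated cultures to give inhibition.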

[3] = NCI Yeast Anticancer Drug Screen. Data for the rad50EPP+ strain (AID 151);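 further: 0% = growth of vehicle-treated control cultures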; conditions: S. cerevisiae rad50 mutant strain, hits give high values
Outline: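 Strain rad50EPP+; compound exposure; % growth inhibition vs vehicle.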

[4] = NCI Yeast Anticancer Drug Screen. Data for the mgt1 strain (AID 153); conditions: S. cerevisiae mgt1 mutant growth inhibition, hits give high values
Outline: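 Read-out: yeast growth inhibition vs vehicle control. Strain mgt1, drawn from a panel altered in DNA damage repair or cell cycle control.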

[5] = NCI Yeast Anticancer Drug Screen. Data for the rad50 strain (AID 155);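 further: 0% = growth of vehicle-only cultures of the same strain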; conditions: S. cerevisiae rad50 strain growth inhibition, hits give high values
Outline: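 Cells are treated with compound, grown, and their growth is then scored against vehicle-only cultures of the same repair-deficient yeast strain.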

[6] = NCI Yeast Anticancer Drug Screen. Data for the mec2-1 strain (AID 157); conditions: S. cerevisiae mec2-1 strain, hits give high values
Outline: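 Cells of the genetically defined mec2-1 yeast strain are incubated with test compound. Inhibition of growth is calculated against vehicle-treated controls.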

[7] = NCI Yeast Anticancer Drug Screen. Data for the rad14 strain (AID 159);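 further: 0% = growth of vehicle-treated control cultures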; conditions: S. cerevisiae rad14 strain growth inhibition, hits give high values
Outline: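 Readout: yeast growth inhibition, referenced to vehicle-only cultures. Strain bears a defined alteration in DNA damage repair.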

[8] = NCI Yeast Anticancer Drug Screen. Data for the sgs1 mgt1 strain (AID 161);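 further: 0% = growth of cultures given vehicle only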; conditions: S. cerevisiae sgs1 mgt1 strain, hits give high values
Outline: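 Inhibition of yeast growth, normalised to vehicle-treated controls, is reported for a strain bearing genetic alterations in DNA damage repair.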

[9] = NCI Yeast Anticancer Drug Screen. Data for the CLN2oe strain (AID 163);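 further: 0% = growth of vehicle-only control cultures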; conditions: S. cerevisiae CLN2oe strain, hits give high values
Outline: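 Strain altered in cell-cycle control, incubated with compound; growth compared to solvent-treated controls.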

[10] = NCI Yeast Anticancer Drug Screen. Data for the cln2 rad14 strain (AID 165);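 further: 0% = growth equal to vehicle treated cultures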; conditions: S. cerevisiae cln2 rad14 strain, hits give high values
Outline: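 The screen exposed genetically defined yeast (cln2 rad14) to test compounds and scored growth inhibition relative to vehicle-treated controls.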

[11] = NCI Yeast Anticancer Drug Screen. Data for the bub3 strain (AID 167); conditions: S. cerevisiae bub3 mutant strain, hits give high values
Outline: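 Part of a panel of yeast mutants defective in DNA damage repair or cell cycle regulation. Each strain is grown with compound, and inhibition is calculated relative to solvent-treated cultures.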

[12] = NCI Yeast Anticancer Drug Screen. Data for the wt2 strain (AID 169);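 further: 0% = growth of vehicle-treated yeast cultures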; conditions: S. cerevisiae wt2 strain growth inhibition, hits give high values
Outline: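 Steps: yeast strain treated with compound; growth recorded; inhibition calculated relative to cultures given vehicle alone.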

[13] = NCI Yeast Anticancer Drug Screen. Data for the sgs1 strain (AID 173);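 further: 0% = growth of vehicle-only control cultures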; conditions: S. cerevisiae sgs1 mutant, hits give high values
Outline: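 Inhibition of yeast growth served as the measure. The mutant strain was treated with each compound, and growth was normalised to cultures receiving vehicle alone.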

[14] = NCI Yeast Anticancer Drug Screen. Data for the mlh1 rad18 strain (AID 175); conditions: S. cerevisiae mlh1 rad18 strain growth inhibition, hits give high values
Outline: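 Compound-treated yeast growth, normalised to vehicle controls. Strain bears defined DNA repair mutations.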

[15] = NCI Yeast Anticancer Drug Screen. Data for the rad18 strain (AID 177); conditions: S. cerevisiae rad18 mutant growth inhibition, hits give high values
Outline: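 Inhibition values reflect reduced yeast growth compared with vehicle-treated controls, using a strain engineered with a DNA damage repair defect.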

[16] = at 5.0 µM (retest, dose inferred, filed as 0.5)
[17] = at 50.0 µM (retest, dose inferred, filed as 5.0)

Measured: growth inhibition

COc1cc([C@@H]2c3cc4c(cc3C[C@@H]3COC(=O)C32)OCO4)cc(OC)c1O (stereo partly drawn)
inactive: [1]; at 1.2 µM 42% | [1]; at 3.7 µM 62% | [2]; at 1.2 µM 32% | [2]; at 3.7 µM 34% | [2]; at 11.0 µM 65% | [3]; at 1.2 µM -5% | [3]; at 3.7 µM -6% | [3]; at 11.0 µM -4% | [3]; at 33.0 µM -4% | [3]; at 100.0 µM -6% | [4]; at 1.2 µM 29% | [4]; at 3.7 µM 22% | [4]; at 11.0 µM 53% | [4]; at 33.0 µM 59% | [5]; at 1.2 µM 53% | [5]; [16] 64% | [6]; at 1.2 µM 1% | [6]; at 3.7 µM 17% | [6]; [16] 3% | [6]; at 11.0 µM 49% | [6]; [17] 46% | [7]; at 1.2 µM 9% | [7]; at 3.7 µM 8% | [7]; at 11.0 µM 65% | [8]; [16] 5% | [8]; [17] 45% | [9]; at 1.2 µM -3% | [9]; at 3.7 µM 0% | [9]; at 11.0 µM 24% | [9]; at 33.0 µM 58% | [9]; at 100.0 µM 51% | [10]; [16] 9% | [11]; at 1.2 µM 3% | [11]; at 3.7 µM 5% | [11]; [16] -36% | [11]; at 11.0 µM 31% | [11]; at 33.0 µM 50% | [11]; [17] 69% | [11]; at 100.0 µM 36% | [12]; at 1.2 µM 2% | [12]; at 3.7 µM 10% | [12]; at 11.0 µM 33% | [13]; at 1.2 µM 20% | [13]; at 3.7 µM 16% | [14]; [16] 2% | [14]; [17] 68% | [15]; at 1.2 µM 2% | [15]; at 3.7 µM 10% | [15]; at 11.0 µM 65%
active: [1]; at 11.0 µM 93% | [1]; at 33.0 µM 95% | [1]; at 100.0 µM 96% | [2]; at 33.0 µM 86% | [2]; at 100.0 µM 93% | [4]; at 100.0 µM 93% | [5]; at 3.7 µM 76% | [5]; at 11.0 µM 94% | [5]; at 33.0 µM 96% | [5]; [17] 96% | [5]; at 50.0 µM 97.1% | [5]; at 100.0 µM 97% | [6]; at 33.0 µM 92% | [6]; at 50.0 µM 98.8% | [6]; at 100.0 µM 96% | [7]; at 33.0 µM 75% | [7]; at 100.0 µM 93% | [8]; at 50.0 µM 78.3% | [10]; [17] 93% | [10]; at 50.0 µM 86.2% | [11]; at 50.0 µM 89.5% | [12]; at 33.0 µM 77% | [12]; at 100.0 µM 88% | [13]; at 11.0 µM 72% | [13]; at 33.0 µM 90% | [13]; at 100.0 µM 96% | [14]; at 50.0 µM 96.9% | [15]; at 33.0 µM 86% | [15]; at 100.0 µM 93%

Reference: PubChem BioAssay (NCI)
